Reference: PubChem BioAssay (NCI)
Several values for one entry are separate records, joined by “and”; a condition that tells them apart may be missing. Identical values can stand only once. About 79,000 compounds went through this panel and 15% of them were active in at least one assay; those are over-represented in the sample as a whole. Some compounds were tested as several samples or in several runs, with calls that do not always agree. Activity calls are given as the source filed them. Rule as the data show it: active = growth inhibition above about 70%; inactive = the rest.

Key:
[1] = NCI Yeast Anticancer Drug Screen. Data for the rad50 strain (AID 155);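 also: 0% = growth of vehicle-only cultures of the same strain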; conditions: S. cerevisiae rad50 strain growth inhibition, stronger effect = higher value
Method in brief: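 DNA repair mutant yeast, compound exposure, growth read-out; inhibition is taken relative to vehicle.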

[2] = NCI Yeast Anticancer Drug Screen. Data for the mec2-1 strain (AID 157); conditions: S. cerevisiae mec2-1 strain, stronger effect = higher value
Method in brief: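 Mutant yeast (mec2-1) grown with compound; growth inhibition relative to vehicle control reported.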

[3] = NCI Yeast Anticancer Drug Screen. Data for the sgs1 mgt1 strain (AID 161);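 also: 0% = growth of cultures given vehicle only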; conditions: S. cerevisiae sgs1 mgt1 strain, stronger effect = higher value
Method in brief: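 Compounds are added to genetically altered yeast, and growth is compared with cultures given vehicle alone to give percent inhibition.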

[4] = NCI Yeast Anticancer Drug Screen. Data for the cln2 rad14 strain (AID 165);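 also: 0% = growth equal to vehicle treated cultures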; conditions: S. cerevisiae cln2 rad14 strain, stronger effect = higher value
Method in brief: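 Readout is yeast growth inhibition versus vehicle-treated controls, using a strain with cln2 and rad14 alterations exposed to compound.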

[5] = NCI Yeast Anticancer Drug Screen. Data for the bub3 strain (AID 167); conditions: S. cerevisiae bub3 mutant strain, stronger effect = higher value
Method in brief: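 In this screen, a yeast mutant lacking normal mitotic checkpoint function is challenged with compound. Relative growth versus vehicle gives the inhibition value.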

[6] = NCI Yeast Anticancer Drug Screen. Data for the mlh1 rad18 strain (AID 175); conditions: S. cerevisiae mlh1 rad18 strain growth inhibition, stronger effect = higher value
Method in brief: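 Genetically defined yeast (DNA repair-deficient) exposed to compounds; growth inhibition determined relative to vehicle.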

[7] = at 5.0 µM (retest, dose inferred, filed as 0.5)
[8] = at 50.0 µM (retest, dose inferred, filed as 5.0)

SMILES | growth inhibition [1, 7] | growth inhibition [1, 8] | growth inhibition ([1]; at 50.0 µM) | growth inhibition [2, 7] | growth inhibition [2, 8] | growth inhibition ([2]; at 50.0 µM) | growth inhibition [3, 7] | growth inhibition [3, 8] | growth inhibition ([3]; at 50.0 µM) | growth inhibition [4, 7] | growth inhibition [4, 8] | growth inhibition ([4]; at 50.0 µM) | growth inhibition [5, 7] | growth inhibition [5, 8] | growth inhibition ([5]; at 50.0 µM) | growth inhibition [6, 7] | growth inhibition [6, 8] | growth inhibition ([6]; at 50.0 µM)
CCC[CH2][Sn]([CH2]CCC)([S]C1=NCCS1)[S]C1=NCCS1 | 96% (active) | 96% (active) | 90.7% (active) | 97% (active) | 97% (active) | 90.7% (active) | 97% (active) | 97% (active) | 90.9% (active) | 95% (active) | 95% (active) | 89.7% (active) | 95% (active) | 95% (active) | 88.3% (active) | 96% (active) | 96% (active) | 86.5% (active)
CN(C)CCN(C)P12(Oc3ccccc3O1)Oc1c(Cl)c(Cl)c(Cl)c(Cl)c1O2 | -8% (inactive) | 6% (inactive) | 99% (active) | 9% (inactive) | 14% (inactive) | 99.2% (active) | -10% (inactive) | 9% (inactive) | 99% (active) | -19% (inactive) | 22% (inactive) | 99.1% (active) | -10% (inactive) | 12% (inactive) | 99.1% (active) | 0% (inactive) | 16% (inactive) | 97.6% (active)
O=CNc1ccccc1.[Hg] | 98% (active) | 98% (active) | 99.7% (active) | 99% (active) | 99% (active) | 99.6% (active) | 99% (active) | 98% (active) | 99.4% (active) | 99% (active) | 98% (active) | 99.3% (active) | 99% (active) | 98% (active) | 99.5% (active) | 98% (active) | 98% (active) | 99.4% (active)
N#Cc1ccc(N=Cc2c([O-])ccc3ccccc23)cc1.[C-]#[O+].[C-]#[O+].[Ir] | 8% (inactive) | 8% (inactive) | 82.6% (active) | 1% (inactive) | 1% (inactive) | 59.5% (inactive) | 2% (inactive) | 2% (inactive) | 61.8% (inactive) | 0% (inactive) | 0% (inactive) | 50.2% (inactive) | 1% (inactive) | 1% (inactive) | 74.7% (active) | 13% (inactive) | 13% (inactive) | 75.8% (active)
O=[C-]CCCCCC[C-]=O.[C-]#[O+].[C-]#[O+].[C-]#[O+].[C-]#[O+].[Fe+6].[Fe+6].[c-]1[c-][c-][cH-][c-]1.[c-]1[c-][c-][cH-][c-]1 | 9% (inactive) | 97% (active) | 97.9% (active) | 13% (inactive) | 97% (active) | 98.5% (active) | 1% (inactive) | 98% (active) | 96.8% (active) | 1% (inactive) | 97% (active) | 97.8% (active) | -4% (inactive) | 97% (active) | 99% (active) | 5% (inactive) | 98% (active) | 93.1% (active)
Cn1cc(/C=C/[N+](=O)[O-])c2ccccc21 | 7% (inactive) | 95% (active) | 97.1% (active) | -2% (inactive) | 96% (active) | 97.3% (active) | 2% (inactive) | 97% (active) | 98.4% (active) | 26% (inactive) | 98% (active) | 96.5% (active) | 22% (inactive) | 97% (active) | 97.7% (active) | 19% (inactive) | 97% (active) | 97.3% (active)
O=C(O)CCCC1CCCCC1 | 0% (inactive) | 39% (inactive) | 55.1% (inactive) and 57% (inactive) | -2% (inactive) | 21% (inactive) | 37.4% (inactive) and 12.7% (inactive) | 4% (inactive) | 43% (inactive) | 43% (inactive) and 44.3% (inactive) | 4% (inactive) | 27% (inactive) | 38.4% (inactive) and 46.7% (inactive) | -1% (inactive) | 52% (inactive) | 30.5% (inactive) and 62.9% (inactive) | 2% (inactive) | 51% (inactive) | 8.95% (inactive) and 79.8% (active)
CCNC(C)(C)C(SS)c1ccc(Br)cc1 (stereo unspecified) | 6% (inactive) | 10% (inactive) | 66.3% (inactive) | 2% (inactive) | -3% (inactive) | 57.1% (inactive) | -3% (inactive) | 18% (inactive) | 73.8% (active) | 25% (inactive) | 33% (inactive) | 34.9% (inactive) | -15% (inactive) | 17% (inactive) | 84.8% (active) | -21% (inactive) | 20% (inactive) | 78.6% (active)
CCOP(=O)(OCC)/C(C#N)=C/c1cccc(Cl)c1 | 1% (inactive) | 94% (active) | 90.5% (active) | -1% (inactive) | 96% (active) | 91.8% (active) | 5% (inactive) | 94% (active) | 90.8% (active) | 14% (inactive) | 94% (active) | 88.2% (active) | -6% (inactive) | 96% (active) | 89.8% (active) | 6% (inactive) | 96% (active) | 89.3% (active)
CC1C2C=CC1C(c1c3ccc(=O)c(O)c-3oc3c(O)c(O)ccc13)C2C(=O)O (stereo unspecified) | 11% (inactive) | 33% (inactive) | 17% (inactive) | -1% (inactive) | 10% (inactive) | 47.8% (inactive) | 2% (inactive) | 33% (inactive) | 53% (inactive) | -23% (inactive) | 0% (inactive) | -35.2% (inactive) | 9% (inactive) | 37% (inactive) | -8.35% (inactive) | 7% (inactive) | 35% (inactive) | 8.3% (inactive)
Nc1c(Cl)cccc1C(=O)O | 3% (inactive) | 4% (inactive) | 54% (inactive) | -2% (inactive) | 0% (inactive) | 26.8% (inactive) | 1% (inactive) | 6% (inactive) | 45.7% (inactive) | -4% (inactive) | -7% (inactive) | 13.4% (inactive) | 3% (inactive) | 1% (inactive) | 23.9% (inactive) | 2% (inactive) | 5% (inactive) | 34.9% (inactive)
COC1=C(C)C(=O)C2=C(C1=O)C(CO)N1C(C#N)C3CC4C(C1C2N1CCOC41)N3C (stereo unspecified) | 39% (inactive) | 51% (inactive) | 75.8% (active) and 75.5% (active) | 9% (inactive) | 52% (inactive) | 85.8% (active) and 89.7% (active) | 20% (inactive) | 47% (inactive) | 77.3% (active) and 77.7% (active) | 44% (inactive) | 80% (active) | 85.1% (active) and 85% (active) | 19% (inactive) | 76% (active) | 83.2% (active) and 87.9% (active) | 19% (inactive) | 49% (inactive) | 78.7% (active) and 81% (active)
O=[N+]([O-])[O][Tl]([c]1ccccc1)[c]1ccccc1 | -4% (inactive) | 41% (inactive) | 15.3% (inactive) | -4% (inactive) | 54% (inactive) | 21.4% (inactive) | -4% (inactive) | 56% (inactive) | 49.5% (inactive) | -4% (inactive) | 57% (inactive) | 20.4% (inactive) | -3% (inactive) | 75% (active) | 51.8% (inactive) | -3% (inactive) | 41% (inactive) | 8.3% (inactive)
O=c1oc2ccccc2c(O)c1C1c2c(c3ccccc3oc2=O)Oc2c1c(=O)oc1ccccc21 | 9% (inactive) | 96% (active) | 85% (active) | 2% (inactive) | 97% (active) | 91.2% (active) | 2% (inactive) | 97% (active) | 88.5% (active) | 12% (inactive) | 97% (active) | 87.3% (active) | 9% (inactive) | 97% (active) | 84.9% (active) | 10% (inactive) | 97% (active) | 92% (active)
CC1=C[n+]2cc(C)ccc2Sc2c1ccc1ccccc21 | -2% (inactive) | 24% (inactive) | 64.3% (inactive) | 11% (inactive) | 50% (inactive) | 74.7% (active) | -20% (inactive) | 10% (inactive) | 80.5% (active) | -2% (inactive) | 4% (inactive) | 28.8% (inactive) | 0% (inactive) | 29% (inactive) | 66.9% (inactive) | -1% (inactive) | 30% (inactive) | 79.5% (active)
C[C@H]1C/C=C/[C@H]2[C@@H]3O[C@]3(C)[C@@H](C)[C@H]3[C@H](Cc4ccccc4)NC(=O)[C@]32OC(=O)O/C=C/[C@@](C)(O)C1=O | 21% (inactive) | 30% (inactive) | 72.7% (active) | 19% (inactive) | 53% (inactive) | 91.3% (active) | 19% (inactive) | 14% (inactive) | 32.7% (inactive) | 25% (inactive) | 36% (inactive) | 67.3% (inactive) | 28% (inactive) | 48% (inactive) | 83.2% (active) | 17% (inactive) | 46% (inactive) | 81.8% (active)
[Cl][Hg][CH2]CC1CC=CCC1 (stereo unspecified) | 99% (active) | 99% (active) | 99.2% (active) | 100% (active) | 100% (active) | 99.5% (active) | 100% (active) | 99% (active) | 99.6% (active) | 100% (active) | 99% (active) | 99.5% (active) | 99% (active) | 99% (active) | 99.6% (active) | 100% (active) | 100% (active) | 99.5% (active)
